Screens: PubChem, several laboratories
tim10-1 inh = inhibits growth of tim10-1 mutant yeast; S. cerevisiae tim10-1 ts strain growth, BacTiter-Glo, 24 h; inhibition, % at 20 µM; 2.2% of 330,000 active; AID 463190;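 active = inhibition of at least 40%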;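 note: mutant grown at 25 °C; 0% = DMSO wells with yeast and 100% = wells holding no yeast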
TIM10 inh = inhibits growth of TIM10 yeast strain; S. cerevisiae TIM10 strain growth, BacTiter-Glo luminescence, 24 h; inhibition, % at 10 µM; 1.4% of 330,000 active;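 active = inhibition of 40% or more at the single tested concentration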;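 note: wild-type TIM10 isogenic control strain grown at permissive 25 °C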
SKKanGAS inh = blocks kanamycin growth of S. pyogenes SKKanGAS strain; AID 1662; 1.3% of 300,000 active; inhibition, % at 7.5 µM; BacTiter-Glo, 6 h;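 active = mean replicate score, as percent of positive control median, at least 50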;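 note: strain carries kanamycin resistance gene driven by streptokinase promoter and grows in 40 µg/ml kanamycin; loss of luminescence reflects streptokinase promoter inhibition or plain growth inhibition; 0% = median of DMSO wells and 100% = positive control at its reference dose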
NALP3 yeast inh = inhibitors of NALP3 inflammasome in yeast; AID 2825; 0.39% of 330,000 active; inhibition, % at 10 µM; Yeast reconstituted NLRP3/ASC/caspase-1, beta-gal luminescence, 24 h;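 active = inhibition of 50% or more; inactive = inhibition below 50%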;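 note: plate controls were induced DMSO wells for no effect and uninduced yeast grown without galactose for full effect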
tim23-1 inh = growth inhibitors of tim23-1 mutant yeast; 1.3% of 330,000 active; inhibition, % at 20 µM; AID 463212; S. cerevisiae tim23-1 growth, BacTiter-Glo luminescence, 24 h;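 active = growth inhibition of the mutant yeast at or above 50%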;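 note: temperature-sensitive mutant grown at 25 °C; plate controls were DMSO-treated mutant yeast for no effect and medium wells lacking yeast for full effect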
NALP1 yeast inh = inhibitors of NALP1 inflammasome in yeast; inhibition, % at 10 µM; S. cerevisiae NALP1/ASC/caspase-1 growth, X-gal OD620, 72 h; AID 2071; 0.61% of 280,000 active; in the data active = inhibition mostly above about 24%, no sharp cut-off; inactive = mostly below about 32%
tim10-1 conf = confirmation of tim10-1 mutant yeast growth inhibitors | inhibition, % at 20 µM | S. cerevisiae tim10-1 ts strain growth, BacTiter-Glo, 24 h | 56% of 7,400 active | shares compounds with tim10-1 inh | AID 463213;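 active = inhibition of yeast growth at or above a set limit in either of two repeat tests at 20 µM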;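 note: tim10-1 mutant grown at permissive 25 °C to find synthetic lethal compounds; 0% = DMSO yeast wells and 100% = medium wells without yeast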
tim10 confirm = TIM10 yeast growth inhibition, confirmed. shares compounds with TIM10 inh. S. cerevisiae tim10 strain growth, BacTiter-Glo luminescence, 24 h. inhibition, % at 10 µM. 63% of 4,600 active. AID 463215;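 active = inhibition of yeast growth at or above a set limit in either of two replicates at 10 µM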;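 note: this counterscreen used the strain with wild-type TIM10; 0% = yeast with DMSO and 100% = medium wells lacking yeast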
Starred values were filed as active, the others as inactive; x = no result given. A selection: hits, their analogues and other compounds. The true share with any hit is near 4.9%.

SMILES | tim10-1 inh | TIM10 inh | SKKanGAS inh | NALP3 yeast inh | tim23-1 inh | NALP1 yeast inh | tim10-1 conf | tim10 confirm
CCc1ccc(NC(=O)c2noc(C(C)C)c2[N+](=O)[O-])cc1 | 52* | 46* | -3 | -12 | 42 | 1 | 44* | 33*
Cc1c(N2C(=O)/C(=C\C3CC=CCC3)SC2=S)c(=O)n(-c2ccccc2)n1C (stereo not given) | 46* | 42* | -4 | 15 | 48 | 12 | 39* | 33*
Brc1ccc(N=NNc2ccccc2)cc1 | 31 | 15 | 18 | 23 | 33 | 6 | x | x
Cc1ccsc1C1Nc2ccccc2-c2nc3ccccc3n21 (stereo not given) | 51* | 54* | 0 | 20 | 50 | 35 | 39* | -16
CC(C)c1nc2oc3c(NCC4CCCO4)ncnc3c2c2c1CCC2 (stereo not given) | 46* | 45* | -8 | -6 | 31 | 11 | 27 | 13
Cc1cc(N2C(=O)C=CC2=O)c([N+](=O)[O-])cc1C | 95* | 83* | x | -25 | 4 | 64* | 93* | 95*
CCN(CC)C(=O)c1ccc2c(c1[N+](=O)[O-])C(=O)c1ccccc1C2=O | 60* | 53* | -2 | 39 | 38 | 28 | 44* | -26
CC(C)(C)c1ccc(CSc2nnc(-c3ccccn3)n2Cc2ccco2)cc1 | 42* | 45* | 45 | 4 | 41 | 36 | 48* | 38*
O=C(CC12CC3CC(CC(C3)C1)C2)NCC(=O)OCc1cc(=O)oc2ccc3ccccc3c12 | 41* | 44* | 36 | 16 | 9 | 21 | 26 | 26
Cc1ccccc1C(=O)NC1CCCCCCC1 | 4 | -1 | 3 | 30 | 7 | 1 | x | x
COc1ccc2c(c1)S/C(=C\C(=O)c1ccncc1)N2C | 54* | 82* | -3 | 19 | 41 | 8 | 73* | 85*
CCCCc1ccc(NC(=S)N2CCCC(C)C2)cc1 (stereo not given) | 43* | 45* | -12 | 22 | 36 | 17 | 29 | 31*
CC(C)(O)C#Cc1ccc(C(=O)N2CCN(c3ccccc3)CC2)cc1 | 24 | 12 | -4 | 6 | 16 | 26 | x | x
CCCCn1nc(C(=O)N(C)CC(=O)Nc2ccc(F)c(F)c2F)ccc1=O | 1 | -7 | x | 1 | 0 | x | x | x
CCOC(=O)N1CCN(C(=O)C(NS(=O)(=O)c2cccc3nsnc23)c2ccccc2)CC1 (stereo not given) | 11 | 6 | -8 | 2 | 19 | 3 | x | x
O=C(NC(=S)Nc1ccccc1N1CCCCC1)c1cccs1 | 43* | 52* | -15 | -34 | 41 | 18 | 34* | 61*
NC(=O)c1cc([N+](=O)[O-])ccc1NCc1ccc(N)cc1 | 57* | 54* | x | 14 | 30 | x | 48* | 65*
Cc1ccc(CNC(=O)CN(C(=O)C2(C)CC(=O)N=C3C=CC=CN32)c2ccc(F)cc2)cc1 (stereo not given) | -22 | 8 | -4 | 17 | 0 | 2 | x | x
Nc1nnc(-c2cc3ccccc3oc2=O)s1 | 13 | 16 | -3 | -12 | 6 | -16 | x | x
O=C(Nc1nc(-c2ccccc2)cs1)c1cccnc1 | -2 | -9 | 4 | 15 | -5 | 12 | x | x
Cc1c(OCC(=O)NCc2cccnc2)ccc2c3c(c(=O)oc12)CCCC3 | -7 | 0 | 3 | 9 | -3 | 1 | x | x
COc1ccc(OC)c(NC(=O)C(CC(C)C)NC(=O)C2CCCCC2)c1 (stereo not given) | 31 | 7 | -5 | 16 | 25 | x | x | x
COc1ccc2c(c1OC)C(=O)OC2Nc1nc(-c2cc3cc(Br)ccc3oc2=O)cs1 (stereo not given) | 49* | 58* | -1 | 43 | 40 | x | 61* | 71*
N=c1c2c(-c3ccccc3)c(-c3ccccc3)n(Cc3ccccc3)c2ncn1CCO | 47* | 48* | -6 | 8 | 32 | 21 | 36* | 29
CC(c1nnnn1C(C)(C)C)N(Cc1cccnc1)Cc1ccccc1Cl (stereo not given) | 50* | 42* | -1 | 8 | 31 | 12 | 34* | 32*
SMILES | tim10-1 inh | TIM10 inh | SKKanGAS inh | NALP3 yeast inh | tim23-1 inh | NALP1 yeast inh | tim10-1 conf | tim10 confirm
CC(C)(C)OC(=O)C[C@@H]1C/C=C\C[C@@H](CC(=O)NCCO)C(=O)NC[C@H](c2ccccc2)OC1=O | -15 | 5 | x | 9 | 1 | x | x | x
COC(=O)c1ccc(CN2CCC(Oc3cccc(C(=O)N4CCOCC4)c3)CC2)cc1 | 2 | 10 | -1 | 13 | -7 | 6 | x | x
Cc1cc(C)n(-c2nc(-n3nc(C)cc3C)c3c4c(sc3n2)COC(C)(C)C4)n1 | 50* | 41* | 6 | 13 | 43 | 4 | 34* | 25
CN1CCN(c2ccccc2NC(=S)NC(=O)c2cc3ccccc3o2)CC1 | 40* | 98* | 9 | 20 | 23 | 24 | 3 | -3
O=C(Nc1cc(Br)ccc1O)C1CC(c2c(F)cccc2Cl)=NO1 (stereo not given) | 21 | 24 | 11 | -16 | 38 | 18 | x | x
CCNC(=O)COc1ccc(OCc2ccccc2)cc1 | 10 | -4 | -2 | -35 | 4 | -15 | x | x
COc1ccc2nc(Nc3ccc4c(c3)OCO4)sc2c1 | 22 | 1 | -9 | 4 | 8 | x | x | x
CC1=C/C(=N\OC(=O)/C=C/c2ccccc2)C(C)=CC1=O | 46* | 43* | 1 | 1 | 37 | 1 | 16 | 23
COC(=O)Nc1ccc(S(=O)(=O)N2CCC(Cc3ccccc3)CC2)cc1 | 45* | 45* | 9 | 18 | 41 | -7 | 40* | 17
COc1ccccc1N1CCN(C(=S)Nc2ccc(F)cc2)CC1 | 36 | 15 | 2 | 18 | 27 | 2 | x | x
COc1ccccc1-c1oc2ccccc2c1C#CCO | 7 | 4 | x | -18 | 7 | x | x | x
CCc1cc2ccc(C)cc2nc1SCC(=O)NNC(=O)c1ccco1 | 40* | 42* | -2 | 6 | 12 | 15 | 20 | 15
COc1ccccc1NC(=O)c1ccc(NC(=O)C2COc3ccccc3O2)cc1 (stereo not given) | 33 | 18 | -6 | 30 | 46 | 5 | x | x
CCOc1ccc2nc3ccc4[nH]onc4c3c2c1 | 42* | 48* | 2 | 1 | 40 | x | 53* | 53*
CCCc1cc(C(N)=O)c(NC(=O)c2cc(C)on2)s1 | 64* | 58* | 3 | -9 | 48 | 3 | 54* | 54*
COc1cc(NC(=O)c2cc(-c3ccccc3)on2)cc(OC)c1OC | 3 | 20 | -8 | 22 | 32 | 19 | x | x
